Measured values as given in the supplement of paper PMC11732987, “Enantioselective OTUD7B fragment discovery through chemoproteomics screening and high-throughput optimisation” (Communications Chemistry, 2025).

Columns and labels:
Assay in all cases: log2 ratio of Biotin-Ahx-Ub-VS probe labelling (fragment/DMSO); higher = less target engagement (more negative = stronger competition), active = hit call of the paper (q ≤ 0.05, log2 ratio ≤ -1)
Conditions in all cases: compound concentration: 200 uM; treatment time: 3 h
USP42 = target: T1, USP42 (UniProt Q9H9J4)
T1 sequence (whole entry): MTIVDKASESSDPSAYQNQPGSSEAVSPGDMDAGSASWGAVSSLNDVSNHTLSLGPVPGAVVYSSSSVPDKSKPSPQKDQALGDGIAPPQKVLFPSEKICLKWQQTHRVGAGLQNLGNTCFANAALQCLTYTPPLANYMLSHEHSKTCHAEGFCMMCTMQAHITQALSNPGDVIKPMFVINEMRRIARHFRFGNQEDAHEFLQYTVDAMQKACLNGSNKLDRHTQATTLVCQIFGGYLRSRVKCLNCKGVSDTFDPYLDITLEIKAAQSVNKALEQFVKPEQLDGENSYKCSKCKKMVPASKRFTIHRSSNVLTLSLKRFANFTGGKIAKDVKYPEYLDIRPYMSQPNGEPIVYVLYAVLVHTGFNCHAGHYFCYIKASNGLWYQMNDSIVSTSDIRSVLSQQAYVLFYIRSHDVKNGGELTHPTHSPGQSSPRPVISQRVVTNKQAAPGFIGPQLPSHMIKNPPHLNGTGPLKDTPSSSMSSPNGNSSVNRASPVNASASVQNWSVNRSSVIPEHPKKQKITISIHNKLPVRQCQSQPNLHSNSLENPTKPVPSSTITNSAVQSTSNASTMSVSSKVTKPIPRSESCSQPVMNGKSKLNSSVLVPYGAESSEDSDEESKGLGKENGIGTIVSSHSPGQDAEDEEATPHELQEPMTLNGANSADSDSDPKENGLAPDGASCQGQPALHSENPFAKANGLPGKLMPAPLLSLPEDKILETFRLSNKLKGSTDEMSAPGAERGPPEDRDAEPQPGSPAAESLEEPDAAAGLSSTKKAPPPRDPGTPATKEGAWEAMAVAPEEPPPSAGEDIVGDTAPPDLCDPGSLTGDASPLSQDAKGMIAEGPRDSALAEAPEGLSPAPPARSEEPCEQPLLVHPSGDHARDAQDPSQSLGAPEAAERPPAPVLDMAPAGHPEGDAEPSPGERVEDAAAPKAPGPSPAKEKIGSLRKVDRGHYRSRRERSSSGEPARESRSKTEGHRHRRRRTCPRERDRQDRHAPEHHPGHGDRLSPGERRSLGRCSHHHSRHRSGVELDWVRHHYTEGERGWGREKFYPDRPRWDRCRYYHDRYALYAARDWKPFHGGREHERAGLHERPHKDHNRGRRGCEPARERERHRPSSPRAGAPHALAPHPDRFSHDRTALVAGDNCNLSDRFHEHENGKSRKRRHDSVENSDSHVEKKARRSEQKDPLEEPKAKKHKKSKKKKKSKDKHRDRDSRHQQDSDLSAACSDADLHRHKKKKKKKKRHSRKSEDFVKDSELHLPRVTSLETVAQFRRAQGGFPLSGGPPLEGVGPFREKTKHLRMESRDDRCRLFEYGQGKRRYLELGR
Procedure, shortened: (§1)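 Each value is an average log2 ratio of fragment to vehicle, tested by unpaired t-test. The underlying Spectronaut label-free quantities were global-median-normalised, and only proteins with ≥2 unique peptides were included. Triplicate HEK293T lysate samples (495 µg) were exposed to fragment at 200 µM or vehicle for 3 h, then to Biotin-Ahx-Ub-VS at 0.5 µM final for 1 h, before NeutrAvidin enrichment of labelled DUBs, LysC and trypsin digestion, and diaPASEF LC-MS/MS.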

USP46 = USP46 (UniProt P62068)
Procedure, shortened: as §1

USP47 = target: T2, USP47 (UniProt Q96K76)
T2 sequence (whole entry): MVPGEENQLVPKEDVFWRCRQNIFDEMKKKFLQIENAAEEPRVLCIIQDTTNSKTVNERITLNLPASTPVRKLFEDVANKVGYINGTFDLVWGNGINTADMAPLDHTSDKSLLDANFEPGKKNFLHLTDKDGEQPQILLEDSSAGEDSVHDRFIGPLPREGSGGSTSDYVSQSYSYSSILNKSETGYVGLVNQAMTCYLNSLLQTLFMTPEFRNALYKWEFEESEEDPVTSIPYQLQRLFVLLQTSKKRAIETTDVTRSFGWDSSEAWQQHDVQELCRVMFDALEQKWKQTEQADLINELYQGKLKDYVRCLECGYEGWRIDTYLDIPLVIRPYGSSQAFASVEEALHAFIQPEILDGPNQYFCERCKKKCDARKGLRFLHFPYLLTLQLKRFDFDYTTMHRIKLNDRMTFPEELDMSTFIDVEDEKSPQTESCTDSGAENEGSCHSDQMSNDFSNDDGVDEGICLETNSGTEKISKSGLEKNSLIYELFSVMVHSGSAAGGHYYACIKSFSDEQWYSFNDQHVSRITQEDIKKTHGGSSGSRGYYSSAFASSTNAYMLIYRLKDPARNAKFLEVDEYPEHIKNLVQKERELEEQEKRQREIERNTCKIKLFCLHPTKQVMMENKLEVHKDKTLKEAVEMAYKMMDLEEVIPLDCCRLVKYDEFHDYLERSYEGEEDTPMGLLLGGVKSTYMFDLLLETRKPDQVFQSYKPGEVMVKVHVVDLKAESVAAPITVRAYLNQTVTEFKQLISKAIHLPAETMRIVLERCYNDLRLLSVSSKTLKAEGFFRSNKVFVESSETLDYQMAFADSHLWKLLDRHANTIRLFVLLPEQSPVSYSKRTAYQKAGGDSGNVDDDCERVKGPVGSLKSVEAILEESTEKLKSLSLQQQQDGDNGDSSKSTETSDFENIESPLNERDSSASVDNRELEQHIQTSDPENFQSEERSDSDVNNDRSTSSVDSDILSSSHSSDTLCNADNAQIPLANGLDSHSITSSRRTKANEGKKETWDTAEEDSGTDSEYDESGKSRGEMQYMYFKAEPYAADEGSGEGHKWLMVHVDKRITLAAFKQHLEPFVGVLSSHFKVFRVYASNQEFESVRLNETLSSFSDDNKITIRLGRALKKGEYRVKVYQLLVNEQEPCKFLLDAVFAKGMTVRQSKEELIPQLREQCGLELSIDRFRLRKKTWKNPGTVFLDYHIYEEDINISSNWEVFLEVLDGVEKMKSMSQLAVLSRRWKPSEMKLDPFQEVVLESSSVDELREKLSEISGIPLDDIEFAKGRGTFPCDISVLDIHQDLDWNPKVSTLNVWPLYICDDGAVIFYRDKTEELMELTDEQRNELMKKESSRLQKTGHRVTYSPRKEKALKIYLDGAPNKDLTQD
Procedure, shortened: as §1

USP48 = target: T3, USP48 (UniProt Q86UV5)
T3 sequence (whole entry): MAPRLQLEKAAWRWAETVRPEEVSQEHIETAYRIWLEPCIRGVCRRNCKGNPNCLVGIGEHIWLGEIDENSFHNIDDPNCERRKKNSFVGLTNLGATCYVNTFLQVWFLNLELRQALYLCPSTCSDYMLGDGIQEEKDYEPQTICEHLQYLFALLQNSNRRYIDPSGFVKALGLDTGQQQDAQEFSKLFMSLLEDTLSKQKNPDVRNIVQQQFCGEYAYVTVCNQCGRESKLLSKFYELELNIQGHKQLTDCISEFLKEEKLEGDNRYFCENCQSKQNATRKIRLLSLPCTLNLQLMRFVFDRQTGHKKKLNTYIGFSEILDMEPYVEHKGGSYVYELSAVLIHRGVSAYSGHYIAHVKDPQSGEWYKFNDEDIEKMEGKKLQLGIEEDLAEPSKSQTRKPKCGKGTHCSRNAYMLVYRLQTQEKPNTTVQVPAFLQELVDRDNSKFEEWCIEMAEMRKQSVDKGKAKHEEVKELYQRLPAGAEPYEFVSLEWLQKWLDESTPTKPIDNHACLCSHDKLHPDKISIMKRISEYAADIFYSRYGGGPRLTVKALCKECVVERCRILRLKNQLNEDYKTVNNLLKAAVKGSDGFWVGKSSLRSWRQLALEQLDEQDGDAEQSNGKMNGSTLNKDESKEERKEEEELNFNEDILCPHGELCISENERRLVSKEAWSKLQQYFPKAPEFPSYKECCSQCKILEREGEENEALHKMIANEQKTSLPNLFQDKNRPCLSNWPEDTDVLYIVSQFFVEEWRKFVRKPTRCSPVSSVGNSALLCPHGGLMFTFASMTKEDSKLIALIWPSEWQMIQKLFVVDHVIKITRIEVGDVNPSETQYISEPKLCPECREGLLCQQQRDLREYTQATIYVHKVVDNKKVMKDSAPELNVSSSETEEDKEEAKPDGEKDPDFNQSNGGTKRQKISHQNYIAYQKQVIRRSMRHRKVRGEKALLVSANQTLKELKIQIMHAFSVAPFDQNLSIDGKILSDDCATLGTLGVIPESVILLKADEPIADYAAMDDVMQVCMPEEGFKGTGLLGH
Procedure, shortened: as §1

USP5 = target: T4, USP5 (UniProt P45974)
T4 sequence (whole entry): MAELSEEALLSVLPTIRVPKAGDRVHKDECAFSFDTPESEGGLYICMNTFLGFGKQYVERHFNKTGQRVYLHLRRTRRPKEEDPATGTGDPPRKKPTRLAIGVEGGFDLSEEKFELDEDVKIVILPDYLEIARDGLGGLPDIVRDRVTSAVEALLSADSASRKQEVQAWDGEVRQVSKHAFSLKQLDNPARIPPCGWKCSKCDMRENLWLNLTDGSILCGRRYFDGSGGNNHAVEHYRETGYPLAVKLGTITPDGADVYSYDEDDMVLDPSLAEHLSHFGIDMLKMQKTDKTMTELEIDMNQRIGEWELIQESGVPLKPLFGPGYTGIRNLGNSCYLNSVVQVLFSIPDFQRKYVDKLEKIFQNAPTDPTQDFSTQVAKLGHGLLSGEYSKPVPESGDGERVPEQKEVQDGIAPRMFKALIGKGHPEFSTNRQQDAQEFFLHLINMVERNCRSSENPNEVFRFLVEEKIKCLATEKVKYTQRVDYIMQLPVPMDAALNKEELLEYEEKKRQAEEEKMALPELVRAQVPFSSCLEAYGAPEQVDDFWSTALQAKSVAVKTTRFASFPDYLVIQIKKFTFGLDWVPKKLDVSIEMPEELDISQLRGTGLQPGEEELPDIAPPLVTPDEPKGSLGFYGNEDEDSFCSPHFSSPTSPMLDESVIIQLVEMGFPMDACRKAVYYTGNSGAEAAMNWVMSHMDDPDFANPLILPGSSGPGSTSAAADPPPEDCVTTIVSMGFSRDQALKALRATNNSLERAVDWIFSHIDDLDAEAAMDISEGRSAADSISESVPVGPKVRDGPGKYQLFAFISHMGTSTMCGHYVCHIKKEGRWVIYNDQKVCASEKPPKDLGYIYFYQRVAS
Procedure, shortened: as §1

USP54 = USP54 (UniProt Q70EL1)
Procedure, shortened: as §1

USP7 = USP7 (UniProt Q93009)
Procedure, shortened: as §1

USP8 = target: T5, USP8 (UniProt P40818)
T5 sequence (whole entry): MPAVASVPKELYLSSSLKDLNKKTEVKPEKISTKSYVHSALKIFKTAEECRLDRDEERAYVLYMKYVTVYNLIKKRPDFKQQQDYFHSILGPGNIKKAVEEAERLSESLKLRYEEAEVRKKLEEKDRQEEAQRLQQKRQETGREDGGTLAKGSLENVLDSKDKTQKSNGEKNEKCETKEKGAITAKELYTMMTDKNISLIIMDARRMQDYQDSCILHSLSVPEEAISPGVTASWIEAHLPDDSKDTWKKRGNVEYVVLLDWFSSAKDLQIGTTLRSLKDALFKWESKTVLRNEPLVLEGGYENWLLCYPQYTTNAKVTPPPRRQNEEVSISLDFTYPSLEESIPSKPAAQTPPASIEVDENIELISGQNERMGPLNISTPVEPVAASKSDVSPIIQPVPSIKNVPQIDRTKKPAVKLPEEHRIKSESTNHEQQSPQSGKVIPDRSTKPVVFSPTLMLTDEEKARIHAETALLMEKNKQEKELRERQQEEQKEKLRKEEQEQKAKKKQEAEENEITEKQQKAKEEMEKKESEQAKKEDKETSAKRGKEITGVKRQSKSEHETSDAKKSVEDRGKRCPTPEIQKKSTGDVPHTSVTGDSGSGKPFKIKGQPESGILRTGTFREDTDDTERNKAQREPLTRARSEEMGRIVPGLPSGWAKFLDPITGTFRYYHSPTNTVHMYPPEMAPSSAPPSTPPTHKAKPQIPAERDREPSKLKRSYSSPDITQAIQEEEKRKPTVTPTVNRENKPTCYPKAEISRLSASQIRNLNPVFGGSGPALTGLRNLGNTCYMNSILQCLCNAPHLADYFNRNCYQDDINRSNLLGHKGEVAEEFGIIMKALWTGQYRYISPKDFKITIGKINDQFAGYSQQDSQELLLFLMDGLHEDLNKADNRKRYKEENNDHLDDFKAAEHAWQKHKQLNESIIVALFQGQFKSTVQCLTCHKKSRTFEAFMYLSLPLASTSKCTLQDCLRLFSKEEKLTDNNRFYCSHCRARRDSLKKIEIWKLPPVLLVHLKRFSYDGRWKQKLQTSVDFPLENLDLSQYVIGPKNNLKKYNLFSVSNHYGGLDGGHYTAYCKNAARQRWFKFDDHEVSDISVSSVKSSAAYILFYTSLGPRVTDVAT
Procedure, shortened: as §1

USP9X = USP9X (UniProt Q93008)
Procedure, shortened: as §1

UniProt O00487 = target: UniProt O00487
Procedure, shortened: as §1

Measured: log2 ratio of Biotin-Ahx-Ub-VS probe labelling

Chain of USP7 (Q93009 whole entry, looked up): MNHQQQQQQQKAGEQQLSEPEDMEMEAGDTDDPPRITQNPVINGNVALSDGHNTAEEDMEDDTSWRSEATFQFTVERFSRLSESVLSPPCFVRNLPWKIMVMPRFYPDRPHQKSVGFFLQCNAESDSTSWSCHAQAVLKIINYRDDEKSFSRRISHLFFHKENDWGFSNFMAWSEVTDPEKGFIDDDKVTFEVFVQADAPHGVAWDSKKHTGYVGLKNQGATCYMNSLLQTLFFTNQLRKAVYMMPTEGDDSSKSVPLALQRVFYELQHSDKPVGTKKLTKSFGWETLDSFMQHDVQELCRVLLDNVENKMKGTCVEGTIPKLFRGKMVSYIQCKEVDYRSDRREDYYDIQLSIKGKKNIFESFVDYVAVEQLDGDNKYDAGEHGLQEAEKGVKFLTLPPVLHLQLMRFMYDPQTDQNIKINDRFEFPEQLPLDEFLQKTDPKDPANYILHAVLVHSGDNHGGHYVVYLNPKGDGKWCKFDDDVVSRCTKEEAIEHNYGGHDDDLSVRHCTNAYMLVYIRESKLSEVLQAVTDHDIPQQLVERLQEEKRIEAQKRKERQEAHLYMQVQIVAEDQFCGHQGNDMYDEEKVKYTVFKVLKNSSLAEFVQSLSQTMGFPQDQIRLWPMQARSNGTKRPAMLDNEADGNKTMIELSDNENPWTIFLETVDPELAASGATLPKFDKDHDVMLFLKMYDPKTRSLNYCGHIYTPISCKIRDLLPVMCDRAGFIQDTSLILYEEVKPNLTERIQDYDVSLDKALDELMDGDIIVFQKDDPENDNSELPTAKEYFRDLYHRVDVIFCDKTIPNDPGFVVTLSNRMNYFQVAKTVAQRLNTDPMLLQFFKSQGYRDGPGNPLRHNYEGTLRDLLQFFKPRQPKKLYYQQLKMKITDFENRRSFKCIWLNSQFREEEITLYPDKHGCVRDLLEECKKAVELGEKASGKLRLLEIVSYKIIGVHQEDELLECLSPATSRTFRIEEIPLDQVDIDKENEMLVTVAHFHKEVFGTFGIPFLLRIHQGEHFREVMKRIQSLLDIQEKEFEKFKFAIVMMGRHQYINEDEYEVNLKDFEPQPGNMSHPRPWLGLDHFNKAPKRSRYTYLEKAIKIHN
Chain of USP54 (Q70EL1 whole entry): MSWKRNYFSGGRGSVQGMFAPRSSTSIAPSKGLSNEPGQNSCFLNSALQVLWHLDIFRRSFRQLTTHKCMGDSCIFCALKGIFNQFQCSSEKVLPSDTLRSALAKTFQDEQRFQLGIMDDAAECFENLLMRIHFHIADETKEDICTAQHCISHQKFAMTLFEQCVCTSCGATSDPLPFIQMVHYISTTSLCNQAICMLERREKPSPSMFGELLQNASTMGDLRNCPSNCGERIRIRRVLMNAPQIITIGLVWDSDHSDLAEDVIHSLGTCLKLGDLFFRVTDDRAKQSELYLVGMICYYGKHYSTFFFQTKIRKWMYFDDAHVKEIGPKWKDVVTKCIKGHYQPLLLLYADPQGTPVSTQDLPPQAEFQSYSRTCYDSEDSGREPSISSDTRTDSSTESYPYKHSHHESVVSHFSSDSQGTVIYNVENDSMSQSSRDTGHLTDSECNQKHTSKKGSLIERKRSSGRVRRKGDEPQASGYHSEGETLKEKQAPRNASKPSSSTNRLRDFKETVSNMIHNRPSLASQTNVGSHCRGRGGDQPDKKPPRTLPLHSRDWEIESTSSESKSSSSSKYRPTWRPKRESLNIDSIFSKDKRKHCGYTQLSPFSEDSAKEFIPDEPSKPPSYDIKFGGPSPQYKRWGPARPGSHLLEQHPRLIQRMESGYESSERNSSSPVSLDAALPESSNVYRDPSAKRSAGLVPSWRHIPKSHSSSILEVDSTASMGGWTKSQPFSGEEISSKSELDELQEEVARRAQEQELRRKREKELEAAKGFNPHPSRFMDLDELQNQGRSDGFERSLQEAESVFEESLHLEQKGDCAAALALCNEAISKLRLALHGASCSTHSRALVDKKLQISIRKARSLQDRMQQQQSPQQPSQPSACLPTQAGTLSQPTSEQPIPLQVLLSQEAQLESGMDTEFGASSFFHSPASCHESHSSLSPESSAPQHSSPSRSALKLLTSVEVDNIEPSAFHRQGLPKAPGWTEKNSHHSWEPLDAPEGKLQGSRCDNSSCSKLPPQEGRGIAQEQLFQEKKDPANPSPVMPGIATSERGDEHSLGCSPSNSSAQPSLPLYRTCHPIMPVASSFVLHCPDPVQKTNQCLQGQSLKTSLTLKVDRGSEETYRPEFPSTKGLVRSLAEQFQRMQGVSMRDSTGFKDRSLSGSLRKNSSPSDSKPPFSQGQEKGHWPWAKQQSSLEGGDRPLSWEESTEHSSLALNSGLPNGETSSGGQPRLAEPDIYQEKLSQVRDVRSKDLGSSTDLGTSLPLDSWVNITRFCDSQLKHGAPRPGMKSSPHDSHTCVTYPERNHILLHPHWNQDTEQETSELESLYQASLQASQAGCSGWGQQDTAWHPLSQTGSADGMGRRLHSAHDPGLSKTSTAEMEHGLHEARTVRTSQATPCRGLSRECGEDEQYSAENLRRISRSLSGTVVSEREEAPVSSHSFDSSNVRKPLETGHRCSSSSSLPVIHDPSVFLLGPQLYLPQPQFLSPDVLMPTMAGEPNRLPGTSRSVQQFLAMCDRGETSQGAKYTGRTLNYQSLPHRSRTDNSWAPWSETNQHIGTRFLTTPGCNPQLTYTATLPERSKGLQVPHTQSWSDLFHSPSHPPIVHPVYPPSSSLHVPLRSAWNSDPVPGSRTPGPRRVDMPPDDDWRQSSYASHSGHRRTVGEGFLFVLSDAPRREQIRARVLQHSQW
Chain of UniProt O00487 (O00487 whole entry): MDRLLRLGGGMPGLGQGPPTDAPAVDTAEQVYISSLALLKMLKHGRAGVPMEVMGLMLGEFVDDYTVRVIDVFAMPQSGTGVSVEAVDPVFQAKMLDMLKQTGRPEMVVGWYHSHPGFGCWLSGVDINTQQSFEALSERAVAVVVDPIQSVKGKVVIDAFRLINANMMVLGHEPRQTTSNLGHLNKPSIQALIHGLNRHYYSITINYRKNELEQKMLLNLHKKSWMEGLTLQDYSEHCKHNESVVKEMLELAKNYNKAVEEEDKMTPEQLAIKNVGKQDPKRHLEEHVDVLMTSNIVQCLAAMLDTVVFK
Chain of USP46 (P62068 whole entry): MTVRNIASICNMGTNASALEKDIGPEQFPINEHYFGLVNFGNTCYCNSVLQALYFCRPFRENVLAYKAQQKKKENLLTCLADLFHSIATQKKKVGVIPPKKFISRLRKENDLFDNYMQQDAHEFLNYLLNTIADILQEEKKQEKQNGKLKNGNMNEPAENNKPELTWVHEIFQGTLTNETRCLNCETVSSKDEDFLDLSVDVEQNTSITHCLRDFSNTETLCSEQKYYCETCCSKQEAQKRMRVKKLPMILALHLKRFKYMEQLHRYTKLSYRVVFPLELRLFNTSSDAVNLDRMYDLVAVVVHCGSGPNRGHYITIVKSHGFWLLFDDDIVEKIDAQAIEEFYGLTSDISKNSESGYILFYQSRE

O=C(CCl)NCC1(c2ccccc2)CC1
inactive: USP42 -0.475 | USP46 0.0609 | USP47 -0.388 | USP48 -0.502 | USP5 0.023 | USP54 0.574 | USP7 -0.075 | USP8 -0.144 | USP9X -0.121 | UniProt O00487 -0.00244
